{"source": "PubChem BioAssay AID1347417", "about": "(National Center for Advancing Translational Sciences (NCATS), 2020)", "note": "The campaign covered roughly 120,000 compounds. About 5,300 (4.4%) were called active. Not shown: some 22% with an inconclusive outcome. Only a selection was taken, and actives are over-represented in it overall. Values without a mark were called inactive. Calls come from the whole dose curve; as a rule, active = well fitted inhibition curve with a large enough effect; inconclusive = small, poorly fitted or top-dose-only effect; inactive = no such curve, though single readings can be large or run the other way. Potency is the fitted concentration of half-maximal effect.", "data": [{"test": "qHTS Primary assay for Inhibitors of Plasmodium falciparum Dd2 growth in vitro; note: nearly all actives have a fitted effect of over 65% in size;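 for activity, negative = inhibition: plate controls were DMSO vehicle for no effect and reference drug for full effect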", "settings": "P. falciparum Dd2 growth, SYBR Green, 72 h; series mostly up to 28.9 µM; activity, negative = inhibition: at the top concentration", "outline": "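Readout: SYBR Green fluorescence, 485 nm excitation, 535 nm emission, after ~16 h lysis at 37C. Before that, Dd2-infected red cells (2.5% hematocrit) grew 72 h with compound, 29 uM top final concentration.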", "values": [{"compound": "COc1ccc(C2=NOC3(CCCN([S+](=O)([O-])c4ccccc4)C3)C2)cc1", "note": "(configuration not stated)", "activity, negative = inhibition": "0.512%"}, {"compound": "CC[C@H]1CN(C(=O)Nc2ccccc2)CC[C@H]1CC(=O)Nc1ccccc1", "outcome": "inactive [at 44.1 µM]"}, {"compound": "COc1ccc(-c2noc(CC3CCN(C(=O)Cc4ccc(OC)c(OC)c4)CC3)n2)cc1", "Potency": "11.2 µM (active)"}, {"compound": "Cc1ccc(C2CC(=O)Nc3c2c(C2CC2)nn3C)c(C)c1F", "note": "(configuration not stated)", "activity, negative = inhibition": "-20.9%"}, {"compound": "COC[C@H]1CCCN1C(=O)C(C)[C@@H]1CC[C@@]2(C)CC[C@H](NC(C)=O)[C@@H](C)[C@@H]2[C@H]1O", "note": "(some centres not stated)", "outcome": "inactive [at 44.1 µM]"}, {"compound": "Cn1cc(CNC(=O)C[C@@H]2C[C@H]3O[C@H](CNC4Cc5ccccc5C4)[C@@H](O)[C@H]3O2)cn1", "activity, negative = inhibition": "20.1% [at 44.1 µM]"}, {"compound": "Cc1nc(N)nc(C)c1CC(=O)N1CCC2(CC1)OCCCC2O", "note": "(configuration not stated)", "activity, negative = inhibition": "-11.9%"}, {"compound": "Cc1ccccc1OCCSc1nc2ccc(NC(=O)c3ccco3)cc2s1", "Potency": "2.24 µM (active)"}, {"compound": "O=C(NCCCN1CCOCC1)C1CCN(C(=O)N2CC3CC(C2)[C@H]2CCCC(=O)N2C3)CC1", "note": "(some centres not stated)", "activity, negative = inhibition": "-15.4%"}, {"compound": "O=C1OC[C@@H]2CCN(Cc3cnc4ccccc4c3)Cc3ccc(F)cc3N12", "Potency": "5.62 µM (active)"}, {"compound": "CC(=O)c1cc(CN2CCn3nc(C(O)c4ccnn4C)cc3C2)cs1", "note": "(configuration not stated)", "activity, negative = inhibition": "14.7%"}, {"compound": "COc1ccccc1CNC(=O)c1ccc(-n2c(C)cc3c2CCCC3)cc1", "Potency": "11.2 µM (active)"}, {"compound": "CCOc1cccc2cc(-c3cn4c(n3)sc3cc(C)ccc34)c(=O)oc12", "outcome": "inactive"}, {"compound": "COC[C@@H]1CN(S(=O)(=O)c2cccc(F)c2)C[C@H]1c1ccncc1", "activity, negative = inhibition": "2.93%"}, {"compound": "O=C(c1cccs1)N1CC(Oc2ccc(-c3nc(-c4ccccc4)no3)cc2)C1", "activity, negative = inhibition": "8.59% [at 5.79 µM]"}, {"compound": "O=C(Cn1nc2c(cc1=O)CCCC2)NC1CCN(C(=O)c2cc3ccccc3[nH]2)CC1", "activity, negative = inhibition": "-22.6%"}, {"compound": "O=C(c1ccccn1)N1CCC(N(C(=O)NCCc2ccccc2)C2CCOCC2)CC1", "activity, negative = inhibition": "-16%"}, {"compound": "COc1cccc(C(=O)N2CCC(Oc3ccc(C(=O)N4CCOCC4)cn3)CC2)c1", "activity, negative = inhibition": "35%"}, {"compound": "O=C1NCCCCCN(C(=O)NCCc2ccccc2)[C@H]2CCC[C@@H]12", "activity, negative = inhibition": "1.93%"}, {"compound": "COCC(=O)NC1CCN(c2ccc(C)cc2)C1=O", "note": "(configuration not stated)", "activity, negative = inhibition": "-4.4%"}, {"compound": "CCC(CC)C(=O)N1CC(C(=O)N(C)C)C2(CCOCC2)C1", "note": "(configuration not stated)", "activity, negative = inhibition": "0.16%"}, {"compound": "COc1ccc(CCC(=O)N2CCC(Cc3nncn3C(C)C)C2)cc1", "note": "(configuration not stated)", "activity, negative = inhibition": "-17.8%"}, {"compound": "CC1=C[C@@H](CN2CCN(CCO)CC2)[C@H](C(C)C)C[C@H]1Cc1nnc(-c2ccc(C)cc2)o1", "outcome": "inactive"}, {"compound": "Fc1ccc(CNC2(Cc3cc(-c4ccc(F)cc4)on3)COC2)cc1", "activity, negative = inhibition": "19.8% [at 44.1 µM]"}, {"compound": "CC1=C[C@@H](CNS(C)(=O)=O)[C@H](C(C)C)C[C@H]1Cc1nc2ccccc2[nH]1", "activity, negative = inhibition": "-20.9% [at 44.1 µM]"}, {"compound": "O=C(CCCc1ccccc1)N1CCCC(c2nc(C3CCOCC3)no2)C1", "note": "(configuration not stated)", "activity, negative = inhibition": "-17.4%"}, {"compound": "Cc1occc1C(=O)NC1CCc2nn(CC3CC3)c(=O)n2CC1", "note": "(configuration not stated)", "activity, negative = inhibition": "50.4%"}, {"compound": "COc1cccc(SCC(=O)NCc2cc3n(n2)CCNC3)c1", "outcome": "inactive"}, {"compound": "CCOc1ccccc1NC(=O)C1=C(C)Nc2ncnn2C1c1ccc(NC(C)=O)cc1", "note": "(configuration not stated)", "activity, negative = inhibition": "22.7%"}, {"compound": "CC1=C[C@@H](CN2CCC(O)CC2)[C@H](C(C)C)C[C@H]1Cc1nnc(-c2ccccc2F)o1", "Potency": "8.91 µM (active)"}, {"compound": "COC[C@@H]1[C@H](NC(=O)C2CCN(C(=O)c3ccncc3)CC2)[C@@H]2CCO[C@H]12", "activity, negative = inhibition": "-6.77%"}, {"compound": "CC(=O)NCCC(=O)N1Cc2ccccc2CC2(CCCCN2CC2CCNC2)C1", "note": "(configuration not stated)", "activity, negative = inhibition": "11.9%"}, {"compound": "O=[S+]([O-])(c1ccccc1)N1CC2(CCCCN2Cc2cccnc2)Cc2ccccc21", "note": "(configuration not stated)", "Potency": "8.91 µM (active)"}, {"compound": "Cc1nc2c(c(-c3ccc(O)cc3)n1)CN(C(=O)c1ccccc1C)CCC2", "activity, negative = inhibition": "-25%"}, {"compound": "CCOC(=O)c1[nH]ncc1CN1CCCC(Cc2ccc(F)cc2F)(C(=O)OCC)C1", "note": "(configuration not stated)", "activity, negative = inhibition": "-6.69%"}, {"compound": "COC1C(=O)N(C2CCN(Cc3ccc(O)cc3)CC2)C12CCOCC2", "note": "(configuration not stated)", "outcome": "inactive"}, {"compound": "COc1ccc2[nH]c(=O)c(CCC(=O)NCC(N)=O)cc2c1", "activity, negative = inhibition": "-22%"}, {"compound": "CCNC(=O)[C@@H]1C[C@H](N)CN1C(=O)[C@@H](C)c1ccc2cc(OC)ccc2c1", "activity, negative = inhibition": "-4.1%"}, {"compound": "Cc1ccc(S(=O)(=O)Nc2nc3c(s2)C[C@@H]2[C@](C)(CO)[C@H](O)CC[C@@]2(C)[C@@H]3CC(=O)O)cc1", "activity, negative = inhibition": "-8.19%"}, {"compound": "O=C(NC1CCCN(c2cc(-c3ccc(Cl)cc3)[nH]n2)C1)c1ccncc1", "note": "(configuration not stated)", "activity, negative = inhibition": "-9.77%"}, {"compound": "O=C(c1ccccc1)N1Cc2ccccc2CC2(CCCN2CC2CCNC2)C1", "note": "(configuration not stated)", "activity, negative = inhibition": "-21.9%"}, {"compound": "COc1ccc(OCC2CCN(CC3(O)CCCNC3)CC2)cc1", "note": "(configuration not stated)", "Potency": "12.6 µM (active)"}, {"compound": "Cc1cc(CN(C)C(=O)C2C3C(=O)N(Cc4ccc(C)c(C)c4)C[C@@]34C=C[C@@H]2O4)no1", "note": "(some centres not stated)", "activity, negative = inhibition": "-14.8%"}, {"compound": "COc1ccc(-c2cnc3n2CC(C(=O)NCCCN2CCCC2=O)CC3)cc1", "note": "(configuration not stated)", "activity, negative = inhibition": "-11.1%"}, {"compound": "COc1ccc(CNC(=O)c2ccc3c(O)c(S(=O)(=O)c4ccccc4)c(=O)[nH]c3c2)cc1", "activity, negative = inhibition": "-18.4%"}, {"compound": "CCOc1ccc(C(=O)c2cn(Cc3ccccc3OC)c3ccc(F)cc3c2=O)cc1", "Potency": "10 µM (active)"}, {"compound": "CC(C)c1noc(-c2cn(C3CCN(C(=O)c4cccc(C#N)c4)CC3)nn2)n1", "activity, negative = inhibition": "-18.1%"}]}]}
